# Screening data: PubChem BioAssay, National Center for Advancing Translational Sciences (NCATS)
# IL1B secr inh: qHTS for Inhibitors of Inflammasome Signaling: IL-1-beta AlphaLISA Primary Screen; hit rate 4.7% among 360,000; THP-1 LPS/ATP IL-1B secretion, AlphaLISA, 16 h; active compounds read low; activity change, % at 57.5 µM; in the data active means activity change below about -50%; inconclusive means mostly about -30% to -49%; further: on the % scale 0 is the no-effect control and ±100 the full control effect
#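 Secreted IL-1B measured by AlphaLISA bead assay after 16 h compound exposure of THP-1 cells; compounds (final up to 57.5 uM) added 1 h before LPS (250 ng/mL) and ATP (1.25 mM) stimulation; lower signal means less secretion.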
# ClpP mod: qHTS Assay for Activators of ClpP; ATP-dependent Clp protease proteolytic subunit (Bacillus subtilis (strain 168)), P80244; purified B. subtilis ClpP, FRET peptide cleavage, 20 min; Potency, µM (doses to about 57.5 µM), for inactives: at the top dose activity change, negative = active; hit rate 1.9% among 340,000; AID 651965, 2013; active means well fitted falling curve with a large enough effect; inconclusive means small, poorly fitted or top-dose-only effect; inactive means no such curve, though single readings can be large or run the other way; further: potency means the concentration at half of the fitted maximal effect; the source files actives as falling curves though it sought activators and does not explain the sign; nearly all actives have a fitted effect of over 65% in size
#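 ClpP 10 microg/mL final, pH 8 Tris/KCl buffer with BSA, glycerol, Tween-20; compound pinned in; FRET-FV substrate; RT 20 min; Ex320/Em430; ΔFRET vs ADEP 5.8 microM, DMSO, no enzyme.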
# DT40 TDP1 no CPT: qHTS for Inhibitors of human tyrosyl-DNA phosphodiesterase 1 (TDP1): qHTS in cells in absence of CPT; DT40 Tdp1-/- hTDP1 cells, no CPT, ATP luminescence, 48 h; Potency, µM (top dose mostly 46.2 µM), for inactives: at the top dose activity change, negative = growth inhibition, hits mostly inhibitors; hit rate 15% among 420,000; further: potency means the concentration at half of the fitted maximal effect; on the % scale 0 is the no-effect control and ±100 the full control effect; nearly all actives have a fitted effect of over 55% in size
#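 A cellular qHTS used chicken DT40 cells lacking endogenous Tdp1 but carrying stably transfected human TDP1. Compounds were applied without camptothecin, and cell growth kinetics were judged by ATP-dependent luminescence after ≥48 hr.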
# TDP1 cell CPT: qHTS for Inhibitors of human tyrosyl-DNA phosphodiesterase 1 (TDP1): qHTS in cells in presence of CPT; Potency, µM (series often up to 46.2 µM), for inactives: top-dose activity change, negative = growth inhibition, hits mostly inhibitors; chicken DT40 Tdp1-/-;hTDP1 cells + 20 nM CPT, ATP luminescence, 48 h; AID 686979, 2013; hit rate 12% among 420,000; further: potency means the concentration at half of the fitted maximal effect; on the % scale 0 is the no-effect control and ±100 the full control effect; nearly all actives have a fitted effect of over 55% in size
#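 Chicken DT40 Tdp1-/- cells complemented with human TDP1, 400 cells/well, exposed to compounds plus 20 nM camptothecin for at least 48 h at 37 C; viability read as ATP content by CellTiter-Glo luminescence.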
# D3 antag: qHTS of D3 Dopamine Receptor Antagonist: qHTS; AID 652054, 2013; D(3) dopamine receptor (Homo sapiens), P35462; hit rate 2.5% among 360,000; max response, negative = inhibition, %; D3R cells, DiscoveRx beta-arrestin luminescence, antagonist mode; active compounds read low; in the data active means max response below about -50%; inconclusive means no clear call, values can overlap the other calls; further: on the % scale 0 is the no-effect control and ±100 the full control effect
#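 Cells plated overnight at 1500 cells/well, then exposed to library compounds with dopamine controls for 90 minutes at 37 degrees C. DiscoveRx reagent added for 30–60 minutes at room temperature; luminescence read, quantitative HTS format.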
# D3 ag: qHTS of D3 Dopamine Receptor Agonist: qHTS; D3R DiscoveRx beta-arrestin cells, luminescence, 90 min; max activation, %; hit rate 0.58% among 410,000; AID 652048, 2013; in the data active means max activation above about 30%; further: 0% is about no effect
#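 Agonist mode: compounds and dopamine controls were applied to plated cells for 90 min at 37 degrees C after an overnight attachment at 1500 cells/well. Luminescent read-out followed 30 - 60 minutes at room temperature with DiscoveRx detection reagent.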
# An asterisk follows results filed as active; ? = inconclusive; / = no result given; [ ] = dose if it differs, or a comment. Hits are enriched below; roughly 21% of the tested compounds scored in any of these assays. Unless noted, the call rests on the fitted dose curve; in most records, active means well fitted inhibition curve with a large enough effect; inconclusive means small, poorly fitted or top-dose-only effect; inactive means flat fitted curve, though single readings scatter.
SMILES,IL1B secr inh,ClpP mod,DT40 TDP1 no CPT,TDP1 cell CPT,D3 antag,D3 ag
O=C(Nc1ccccc1)N1CCC(=S)Nc2ccccc21,22,-2%,-2%,7%,8,12
COc1cc(C(F)(F)F)nc(-c2ccccn2)n1,9,/,-22%,18%,-14,4
COC(=O)c1cccc(NC(=S)N2CCN(C)CC2)c1,-3,13µM*,-18%,18%,16,10
CNc1ccc(/C=C(\C#N)C(=O)Nc2ccccn2)cc1[N+](=O)[O-],9,/,-15%,-1%,-10,-7
CC(C)NC(=O)c1cc2cc(Br)ccc2oc1=O,0,-3%,23µM*,?,-27,0
CN(C)C=Nc1ncc2c3ccccc3n(CCN(C)C)c2c1C#N,-77*,?,23µM*,21µM*,-8,-2
Cc1ccc(/C=N/Nc2ccnc3cc(Cl)ccc23)c(C)c1,-77*,-17%,12µM*,6.5µM*,1,-9
CCN(C(=O)Cn1cc(C(=O)c2ccc(F)cc2)c(=O)c2ccc(C)nc21)c1cccc(C)c1,/,-6%,?,16µM*,/,-2
CC(Oc1ccc(F)cc1)C(=O)Nc1cccc(S(=O)(=O)N(C)c2ccccc2)c1 (centres undefined),9,0%,16µM*,?,-1,-3
COc1cccc(CCNC(=O)CCc2nnc(Cc3cc(OC)ccc3OC)o2)c1,22,2%,13%,1%,?,5
CC1CC[C@@]2(C(=O)O)CCC3(C)C(=CCC4[C@]5(C)CC(O)C(O)[C@](C)(CO)C5C(O)C[C@@]43C)C2C1C (some centres undefined),/,/,0%,1%,/,/
O=C(O)c1cc2cc(S(=O)(=O)O)ccc2cc1O,-3,-3%,6%,-12%,-13,-7
CCOc1cc(C(=O)Nc2cc(C(=O)OC)ccc2C)ccc1OCC(=O)N1CCOCC1,6,3%,-1%,-19%,3,-1
CC1(C(=O)Nc2ccc3c(c2)OCO3)CCN1C(=O)CCC1CCCC1 (centres undefined),0,1%,?,?,23,1
CCOc1cc(/C=C\[N+](=O)[O-])ccc1OCC(=O)N1CCOCC1,-107*,/,2.3µM*,2.6µM*,-2,7
CN(C(=O)COC(=O)c1cnc(Cl)c(Cl)c1)C1CCS(=O)(=O)C1 (centres undefined),-86*,/,-25%,-25%,8,4
Cc1ccccc1-c1csc(C(C)(O)c2ccccc2)n1 (centres undefined),0,-1%,-23%,-19%,0,2
COc1cc(-c2cc(-c3ccc(O)cc3)nc(N)c2C#N)ccc1O,-65*,/,?,-96%,20,8
O=C(CCc1nnc(CCCCc2ccccc2)o1)NCCc1cccnc1,1,/,-12%,-2%,9,5
Cc1ccc(OCc2nnc(N)s2)cc1C,12,0%,-14%,-1%,2,-6
Cc1ccc(CNC(=O)CSCc2ccccc2)cc1,4,-3%,-4%,4%,5,1
N#Cc1nccnc1N1CCN(C(=O)Nc2ccccc2)CC1,-6,-4%,-2%,1%,-5,-2
Cc1nc(-c2ccccc2)c(Cc2ccccc2O)c(=O)[nH]1,22,0%,5.2µM*,5.8µM*,0,-4
Cc1ccc(Cl)cc1N1CCN(C(=O)c2ccc3c(c2)CCN3S(=O)(=O)c2ccccc2)CC1,/,1%,10µM*,9.2µM*,/,3
COc1ccc(CCNC(=O)CCc2cn(Cc3ccc(C)cc3)c3ccccc23)cc1OC,/,-6%,15µM*,13µM*,/,5
SMILES,IL1B secr inh,ClpP mod,DT40 TDP1 no CPT,TDP1 cell CPT,D3 antag,D3 ag
O=C(CCc1nnc2n(Cc3ccccc3)c(=O)c3ccccc3n12)NCCN1CCOCC1,-18,?,?,?,-22,-5
CCOC(=O)c1c(C)n(-c2ccc(C)cc2)c2c(C(C(C)=O)C(=O)O)c(Br)c(O)c(O)c12 (centres undefined),-8,-2%,23µM*,23µM*,47,-9
Cc1ccc(OCCSc2nc3ccccc3n2CCC(=O)O)c(C(C)C)c1,13,-2%,?,1%,-52*,-4
COc1ccc(N2CC(O)=C(c3nc(-c4ccc(F)cc4)cs3)C2=N)cc1OC,-1,/,18µM*,?,29,6
Cc1c(NC(=O)c2ccc(COc3ccc4ccccc4c3)o2)c(=O)n(-c2ccccc2)n1C,-14,-2%,23µM*,?,18,2
COc1ccccc1CCNC(=O)c1ccc(Br)s1,?,-1%,?,?,-5,0
COc1cccc(N2C(=O)C(CC(=O)Nc3ccc(F)cc3)N(CCC3=CCCCC3)C2=O)c1 (centres undefined),/,-4%,16µM*,?,/,-13
COc1ccc(N2C(=O)C3CC=C(Cl)CC3C2=O)cc1 (centres undefined),14,-2%,-1%,0%,7,-6
CCOC(=O)c1c(C)n(-c2ccccc2)c2ccc(OCCN(C)C)cc12,-80*,-8%,?,?,-5,-7
CC1CCCC(C)N1CCCNC(=O)c1cc2c(s1)-c1ccccc1OC2 (centres undefined),-9,4%,?,?,?,-23
O=C(CN1CCC(n2nnc3cc(F)ccc32)CC1)NCCc1nc2ccccc2[nH]1,5,0%,-26%,-6%,-65*,-34
